# According to publication PMC8384837, “Expanding the binding specificity for RNA recognition by a PUF domain”:
# Target: PUM1 PUF domain R4-PFV (Homo sapiens, UniProt Q14671 828-1176, N971P;H972F;Q975V)
# Assay: yeast three-hybrid, YBZ-1, SC-Leu-His + 0.5 mM 3-AT, 4 days
# Details: tags: N-Gal4 AD-HA kept; label: inside an RPR1-promoter hybrid RNA with tandem MS2 sites; ssRNA
# Method in brief: (§1)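 The interaction score is the logarithmic change in variant frequency from input to selection. It uses log2, with a pseudocount of 1 for absent variants, and frequencies came from PCR-amplified, Illumina-sequenced repeat regions. The libraries were Pumilio-1 PUF domains randomized at the three base-contacting residues per repeat, co-expressed with matching RNA elements in strain YBZ-1 (LexA–MS2 coat fusion, HIS3 reporter). Plating lasted four days on SC-Leu (input) or SC-Leu-His + 0.5 mM 3-AT (selection).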
# Sequence of PUM1 PUF domain R4-PFV (Q14671 828-1176 N971P/H972F/Q975V): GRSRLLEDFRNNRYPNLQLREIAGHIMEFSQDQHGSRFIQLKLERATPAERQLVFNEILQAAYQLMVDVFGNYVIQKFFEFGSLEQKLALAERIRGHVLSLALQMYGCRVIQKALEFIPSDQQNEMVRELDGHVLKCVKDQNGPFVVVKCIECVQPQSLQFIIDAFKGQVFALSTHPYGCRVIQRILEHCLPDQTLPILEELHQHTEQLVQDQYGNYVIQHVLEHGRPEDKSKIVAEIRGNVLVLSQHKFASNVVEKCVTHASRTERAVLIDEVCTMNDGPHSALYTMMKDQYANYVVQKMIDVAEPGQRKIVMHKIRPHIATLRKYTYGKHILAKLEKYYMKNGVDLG
row,Sequence,binding signal
1,GGCUAGAACUAGUGGAUCCCCCGGCGCCCGGCGGCUCGAGCCCGGGUAAGUGUAUAUAGUCUGCAUGCCGCCGGGCGCCAUGCCUGCAGGUCGACUCUAGAAAACAUG,6.87 log2 enrichment (interaction score)
2,GGCUAGAACUAGUGGAUCCCCCGGCGCCCGGCGGCUCGAGCCCGGGUAAGUGUACAUAGUCUGCAUGCCGCCGGGCGCCAUGCCUGCAGGUCGACUCUAGAAAACAUG,5.7 log2 enrichment (interaction score)
3,GGCUAGAACUAGUGGAUCCCCCGGCGCCCGGCGGCUCGAGCCCGGGUAAGUGUAAAUAGUCUGCAUGCCGCCGGGCGCCAUGCCUGCAGGUCGACUCUAGAAAACAUG,6.08 log2 enrichment (interaction score)

# Target: PUM1 PUF domain R1-YMR (Homo sapiens, UniProt Q14671 828-1176, S863Y;R864M;Q867R)
# Sequence (Q14671 828-1176 S863Y/R864M/Q867R): as the sequence (Q14671 828-1176 N971P/H972F/Q975V) above, with S36Y, R37M, Q40R, P144N, F145H, V148Q counted along it
# Assay: as above
# Details: tags: N-Gal4 AD-HA kept; label: inside an RPR1-promoter hybrid RNA with tandem MS2 sites; ssRNA
# Method in brief: as §1
row,Sequence,binding signal
1,GGCUAGAACUAGUGGAUCCCCCGGCGCCCGGCGGCUCGAGCCCGGGUAAGUGUAAAUAGUCUGCAUGCCGCCGGGCGCCAUGCCUGCAGGUCGACUCUAGAAAACAUG,2.85 log2 enrichment (interaction score)
2,GGCUAGAACUAGUGGAUCCCCCGGCGCCCGGCGGCUCGAGCCCGGGUAAGUGUAAAUCGUCUGCAUGCCGCCGGGCGCCAUGCCUGCAGGUCGACUCUAGAAAACAUG,6.92 log2 enrichment (interaction score)
3,GGCUAGAACUAGUGGAUCCCCCGGCGCCCGGCGGCUCGAGCCCGGGUAAGUGUAAAUUGUCUGCAUGCCGCCGGGCGCCAUGCCUGCAGGUCGACUCUAGAAAACAUG,4.12 log2 enrichment (interaction score)

# Target: PUM1 PUF domain R5-GMR (Homo sapiens, UniProt Q14671 828-1176, C1007G;R1008M;Q1011R)
# Sequence (Q14671 828-1176 C1007G/R1008M/Q1011R): as the sequence (Q14671 828-1176 N971P/H972F/Q975V) above, with P144N, F145H, V148Q, C180G, R181M, Q184R counted along it
# Assay: as above
# Details: tags: N-Gal4 AD-HA kept; label: inside an RPR1-promoter hybrid RNA with tandem MS2 sites; ssRNA
# Method in brief: as §1
row,Sequence,binding signal
1,GGCUAGAACUAGUGGAUCCCCCGGCGCCCGGCGGCUCGAGCCCGGGUAAGUGUAAAUAGUCUGCAUGCCGCCGGGCGCCAUGCCUGCAGGUCGACUCUAGAAAACAUG,0.88 log2 enrichment (interaction score)
2,GGCUAGAACUAGUGGAUCCCCCGGCGCCCGGCGGCUCGAGCCCGGGUAAGUGUUAAUAGUCUGCAUGCCGCCGGGCGCCAUGCCUGCAGGUCGACUCUAGAAAACAUG,1.23 log2 enrichment (interaction score)
3,GGCUAGAACUAGUGGAUCCCCCGGCGCCCGGCGGCUCGAGCCCGGGUAAGUGUCAAUAGUCUGCAUGCCGCCGGGCGCCAUGCCUGCAGGUCGACUCUAGAAAACAUG,3.28 log2 enrichment (interaction score)

# Target: PUM1 PUF domain R8-TYK (Homo sapiens, UniProt Q14671 828-1176, N1122T;Q1126K)
# Sequence (Q14671 828-1176 N1122T/Q1126K): as the sequence (Q14671 828-1176 N971P/H972F/Q975V) above, with P144N, F145H, V148Q, N295T, Q299K counted along it
# Assay: as above
# Details: tags: N-Gal4 AD-HA kept; label: inside an RPR1-promoter hybrid RNA with tandem MS2 sites; ssRNA
# Method in brief: as §1
row,Sequence,binding signal
1,GGCUAGAACUAGUGGAUCCCCCGGCGCCCGGCGGCUCGAGCCCGGGUAAGGGUAAAUAGUCUGCAUGCCGCCGGGCGCCAUGCCUGCAGGUCGACUCUAGAAAACAUG,3.38 log2 enrichment (interaction score)
2,GGCUAGAACUAGUGGAUCCCCCGGCGCCCGGCGGCUCGAGCCCGGGUAAGUGUAAAUAGUCUGCAUGCCGCCGGGCGCCAUGCCUGCAGGUCGACUCUAGAAAACAUG,2.62 log2 enrichment (interaction score)
3,GGCUAGAACUAGUGGAUCCCCCGGCGCCCGGCGGCUCGAGCCCGGGUAAGCGUAAAUAGUCUGCAUGCCGCCGGGCGCCAUGCCUGCAGGUCGACUCUAGAAAACAUG,2.07 log2 enrichment (interaction score)
